# Bioassay records: PubChem BioAssay, National Center for Advancing Translational Sciences (NCATS)
# The list is not random: actives were taken first. Their share in the collection is about 4.3%.
# GLP-1R agonist = qHTS of GLP-1 Receptor Agonists; Glucagon-like peptide 1 receptor (Homo sapiens), P43220; HEK293 GLP-1R CRE-luciferase, luminescence, 4-6 h; cells express a hypersensitive GLP-1R form; Potency, µM (titrated, usually from 45.6 µM), for inactives: at the highest dose activation, most hits filed as activators; 380,000 tested, 0.007% active; also: potency is read from the fitted curve at half-maximal effect; % of control where 0% means no effect
# Target sequence (P43220 whole entry, looked up): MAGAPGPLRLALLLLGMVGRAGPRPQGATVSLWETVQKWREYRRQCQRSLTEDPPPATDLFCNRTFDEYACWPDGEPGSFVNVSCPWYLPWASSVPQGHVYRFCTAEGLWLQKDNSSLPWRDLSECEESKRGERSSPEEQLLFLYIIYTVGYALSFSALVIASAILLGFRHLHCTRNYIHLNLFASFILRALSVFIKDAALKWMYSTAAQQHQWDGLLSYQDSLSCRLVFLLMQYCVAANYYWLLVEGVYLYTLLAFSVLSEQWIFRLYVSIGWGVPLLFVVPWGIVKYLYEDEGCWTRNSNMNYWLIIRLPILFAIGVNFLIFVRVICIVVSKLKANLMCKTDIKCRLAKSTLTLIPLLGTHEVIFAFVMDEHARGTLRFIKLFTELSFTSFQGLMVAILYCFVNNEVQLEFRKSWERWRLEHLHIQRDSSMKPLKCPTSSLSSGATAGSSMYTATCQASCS
# GLP-1R inv ag = qHTS of GLP-1 Receptor Inverse Agonists (Inhibition Mode); Glucagon-like peptide 1 receptor (Homo sapiens), P43220; HEK293 GLP-1R CRE-luciferase, luminescence, 24 h; GLP-1R form is constitutively active; Potency, µM (titrated, usually from 38.3 µM), without a hit: at the top dose activity change, negative = inhibition, usual class: inhibitors; 410,000 tested, 1.6% active; AID 624417, 2012; also: potency is read from the fitted curve at half-maximal effect; % is scaled to controls: 0 for no effect and ±100 for the full control effect; nearly all actives have a fitted effect of over 55% in size
#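 Readout was luciferase luminescence, measured 12 min after detection reagent at room temperature. Beforehand, GLP-1R reporter HEK293 cells had sat 12 h, then received compounds for 24 hr at 37 deg C.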
# DRD3 agonist = qHTS of D3 Dopamine Receptor Agonist: qHTS; max activation, %; D3R DiscoveRx beta-arrestin cells, luminescence, 90 min; 410,000 tested, 0.58% active; in the data active = max activation above about 30%; also: 0% is about no effect
#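 Agonist-mode cell screen: cells plated at 1500/well and incubated overnight at 37 °C, then exposed to library compounds for 90 min at 37 °C. Detection reagent was added for 30–60 min at room temperature, and luminescence was read.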
# DRD3 antagonist = qHTS of D3 Dopamine Receptor Antagonist: qHTS. max response, negative = inhibition, %. 360,000 tested, 2.5% active. D3R cells, DiscoveRx beta-arrestin luminescence, antagonist mode; hits give low values. D(3) dopamine receptor (Homo sapiens), P35462; in the data active = max response below about -50%; inconclusive = no clear call, values can overlap the other calls; also: % is scaled to controls: 0 for no effect and ±100 for the full control effect
#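 Cells plated overnight at 1500 cells/well, then exposed to library compounds with dopamine controls for 90 minutes at 37 degrees C. DiscoveRx reagent added for 30–60 minutes at room temperature; luminescence read, quantitative HTS format.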
# * hit, by the source's call; ? = inconclusive; · = not tested or not shown; [ ] = dose if it differs, or a comment. Unless noted, calls follow the shape of the dose curve; as a rule, active = well fitted curve in the direction sought with a large enough effect; inconclusive = small, poorly fitted or top-dose-only effect, or another doubt; inactive = no such curve, though single readings can be large; an effect the other way counts as inactive or inconclusive.
SMILES,GLP-1R agonist,GLP-1R inv ag,DRD3 agonist,DRD3 antagonist
Cc1ccc(OCCCCN2CCc3ccccc3C2)c(C)c1,3.5%,?,-31.1,-106.2*
COc1cc(-c2ccc3oc(-c4ccsc4)c(C#CC4(O)CCCCC4)c3c2)cc(OC)c1OC,-4.4%,?,36.2*,77.0
Cc1cccc(C)c1NC(=O)N1CCC(c2nc3ccccc3o2)CC1,-12.3%,0.9%,1.4,-74.9*
O=C(NC(=S)Nc1ccccc1)C1CCCCC1,1.1%,-9.8%,3.6,-7.3
Cc1ccc(S(=O)(=O)c2cnc(SCC(=O)Nc3ccc4c(c3)OCCO4)[nH]c2=O)cc1,0.5%,11.7%,-10.9,·
CCc1ccc(C2=C(C)C(N3CCC(C(=O)Nc4ccc(F)cc4)CC3)=NS2(=O)=O)cc1,·,-17.2%,5.3,·
CCOc1ccc(NC(=O)CN(C)C(=O)c2ccc3nc(CC)c(CC)nc3c2)cc1OCC,5.0%,12.7%,4.6,18.5
CCc1nc2c(cnn2-c2ccc(Cl)cc2)c(=O)n1-c1ccc(OC)cc1,2.5%,11.2µM*,6.3,35.0
COc1ccc(NC(=O)Nc2nc(C(N)CC(C)C)cs2)cc1 (configuration not stated),-2.4%,?,-9.0,-6.4
Cc1cccc2c1-c1sc(C(=O)NCCCN3CCCC(C)C3)cc1CO2 (configuration not stated),5.1%,?,-9.8,-75.8*
CCOc1cc(S(=O)(=O)NC2CC(C)(C)NC(C)(C)C2)ccc1Cl,6.1%,11.2µM*,-1.6,-15.9
Cc1c(Br)c([N+](=O)[O-])nn1CC(=O)N1CCc2ccccc21,-0.2%,0.4%,-15.5,-16.0
C[C@]12CCC(=O)C=C1[C@@H]1C[C@@H]1[C@H]1[C@@H]3[C@@H]4C[C@@H]4[C@@]4(CCC(=O)O4)[C@@]3(C)CC[C@@H]12,·,·,-10.0,·
Cc1ccc(S(=O)(=O)N2CCOCC2)cc1NC(=O)CN1CCN(C)CC1,0.4%,36.1%,1.3,8.9
CC/C=C(/C(=O)N[C@@H]1C(=O)N2C(C(=O)OCOC(=O)C(C)(C)C)=C(COC(N)=O)CS[C@H]12)c1csc(N)n1,-1.9%,·,·,·
CCN(CCC(=O)Nc1cc(OC)cc(OC)c1)Cc1ccccc1,-6.7%,?,-6.9,-66.8*
C=CCNC(=O)c1ccc(C2SCC(=O)N2Cc2ccccc2)cc1 (configuration not stated),-3.0%,-4.4%,0.3,-5.8
Cc1ccc(-c2cc(C(=O)Nc3ccc(S(=O)(=O)N4CC(C)OC(C)C4)cc3)[nH]n2)c(O)c1 (configuration not stated),5.7%,1.12µM*,-3.7,-9.3
CCOc1ccc(/C(O)=C2/C(=O)C(=O)N(c3ncccn3)C2c2ccc(C)cc2)cc1 (configuration not stated),-1.2%,1.0%,30.8*,-21.2
N#Cc1ccc(NC(=O)COCc2cc(-c3ccc(F)cc3)on2)cc1,·,-5.4%,10.0,·
O=C(O)c1ccccc1-c1ccc(C=c2sc3nc4cc(Br)cnc4n3c2=O)o1,-4.6%,3.3%,-10.1,-55.5*
O=S(=O)(c1ccccc1)N1CCC(O)(CSc2ccccc2)CC1,14.3%,10µM*,0.7,?
Cc1ccc(/C=C/c2onc(C)c2S(=O)(=O)N2CCC(C(=O)N3CCOc4ccc(C)cc43)CC2)cc1,·,10.6%,-8.2,·
CCOc1cccc(CN2CCCC(N3CCN(c4cccc(Cl)c4)CC3)C2)c1O (configuration not stated),-3.3%,10µM*,24.0,-23.5
CC(C)c1ccc(NC(=O)C2(C)Cc3c(-c4ccc(C(N)=O)cc4)ccnc3O2)cc1 (configuration not stated),9.0%,-15.0%,-18.3,-54.3*
SMILES,GLP-1R agonist,GLP-1R inv ag,DRD3 agonist,DRD3 antagonist
Cc1ccc(S(=O)(=O)N2CCOCC2)cc1NC(=O)CNCc1ccccn1,-2.5%,6.5%,51.8*,1.4
CC(=O)Nc1ccc(-c2ccnc3c2CC(C)(C(=O)NCCc2ccccc2)O3)cc1 (configuration not stated),4.5%,?,-21.3,-114.9*
O=C(c1ccco1)N1CCN(CCCCN2C(=O)c3ccccc3C2=O)CC1,-0.7%,-9.2%,57.1*,-9.9
CCCn1c(SCc2nc(-c3ccc(OC)cc3OC)no2)nnc1-c1ccc(Cl)cc1,·,?,4.9,·
OCCN(CCO)c1cc2c3ccccc3ccc2c2ccccc12,13.2%,10µM*,4.5,-17.4
CC(C)C[C@H](NC(=O)c1[nH]cnc1C(=O)N[C@@H](Cc1ccccc1)C(=O)OC(C)(C)C)C(=O)OCc1ccccc1,6.0%,?,9.8,12.1
CC(=O)c1cccc(NC(=O)CSc2nc3ccccc3nc2Cc2ccc(F)cc2)c1,·,12.0%,-1.3,·
O=C(NCc1ccccc1)C(=O)Nc1cccc(C(=O)O)c1,-5.9%,4.47µM*,0.9,0.7
C=C1NC(=O)c2cc(CN(C)c3ccc(C(=O)N[C@@H](CCC(=O)O)C(=O)O)s3)ccc2N1,-1.0%,·,·,·
